# Test results as given in PubChem BioAssay AID1794808 (University of Kansas High Throughput Screening Laboratory, 2022).
# Several values for one entry are separate records, joined by “and”; a condition that tells them apart may be missing. Equal entries are not always repeated. In all, about 210,000 compounds went through this assay and about 520 (0.25%) were called active. Rule as the data show it: active = inhibition above about 50%; inactive = the rest. The list comes from a sample in which actives are over-represented; it also holds similar structures and randomly drawn compounds. A structure can be active in one record and inactive in another.
# System: Plasmodium falciparum apicoplast DNA polymerase (apPOL)
# Assay: Pf-apPOL inhibitors, biochemical, fluorescence (AID 1794808)
# Details: Recombinant Pf-apPOL, molecular beacon fluorescence, 1.5 h; at 10 µM; stronger effect = higher value
row,SMILES,inhibition
1,COc1ccccc1N1CCN(CC(=O)Nc2ncc(C)s2)C1=O,-2.4% (inactive)
2,COc1ccc(CCNC(=O)CSc2ccc(-n3cccn3)nn2)cc1OC,-3.3% (inactive)
3,O=C(COc1ccc(Cl)cc1)N1CCC(N2CCCCCC2)CC1,-3.8% (inactive)
4,COc1cccc(-c2n[nH]c(C)c2NC(=O)C(C)C)c1,-6.9% (inactive)
5,CC1(C(=O)O)NC(c2cc(Cl)ccc2O)C2C(=O)N(c3ccc(Cl)cc3)C(=O)C21 (configuration not stated),-9.1% (inactive)
6,O=C(c1cc(F)cc(F)c1)N1CCC(c2cnn(-c3cccc(F)c3)c2)CC1,-5.6% (inactive)
7,Cn1nc(-c2nnc(-c3ccccc3Cl)o2)c2c1CCN(C(=O)CCc1ccccc1)C2,-2.8% (inactive)
8,COc1ccc(-c2cc(=O)n(CCNC(=O)Cn3cnc4ccccc4c3=O)cn2)cc1,-6.7% (inactive)
9,Cc1nc(N2CCC(C(N)=O)CC2)nc(NCc2ccco2)c1[N+](=O)[O-],-9.6% (inactive)
10,O=[N+]([O-])c1ccc(-c2noc(COc3ccc(Cl)cc3Cl)n2)cc1,1.6% (inactive)
11,O=C(CCc1ccccc1)NCC1COC2(CCCCC2)O1 (configuration not stated),90.3% (active)
12,CCc1ccc(NC(=O)CCS(=O)(=O)c2ccc(Br)s2)cc1,-6.3% (inactive)
13,CCCNc1cc(N2CCCC(CCC(=O)Nc3ccc4c(c3)OCCO4)C2)ncn1 (configuration not stated),-2.1% (inactive)
14,COc1ccccc1OCC(=O)N1CCCCC1CCN1CCCCCC1 (configuration not stated),-10.1% (inactive)
15,CCc1ccc(OCC(=O)Nc2cc(OC)c(Cl)cc2OC)cc1,-9.2% (inactive)
16,O=C(C1CC1)N1CCC(COCc2ccccc2)CC1,-12.6% (inactive)
17,Cc1ccc(-n2c(O)c(C=Nc3cc(Cl)ccc3O)c(=O)[nH]c2=O)cc1,-0.1% (inactive)
18,N/C(=N\OC(=O)CCCc1ccccc1)c1ccc(Cl)cc1,5.3% (inactive)
19,Cc1ccc(S(=O)(=O)NC(=O)NCCSCc2ccco2)cc1,25.5% (inactive) and 3.2% (inactive)
20,O=C(Nc1ccc(Cl)cc1)NC1(C(F)(F)F)Oc2ccccc2O1,1.5% (inactive)
21,COc1ccc(C2C=C(Nc3ccccc3)C(=O)N2c2ccccc2)c(OC)c1 (configuration not stated),65.6% (active)
22,COc1ccc(CC2(C)OC(c3ccc(C(C)(C)C)cc3)=NN2C(C)=O)cc1 (configuration not stated),5.3% (inactive)
23,O=C(Nc1ccncc1)c1ccc([N+](=O)[O-])cc1Cl,0.3% (inactive)
24,CC12CC3(C)CC(C)(C1)CC(C(=O)Nc1ccc(F)c(Cl)c1)(C2)C3,-2.2% (inactive)
25,CCc1c(C)c2ccc(OCC(C)C)cc2oc1=O,-2.3% (inactive)

row,SMILES,inhibition
1,COC(=O)c1ccccc1OC1OC(CO)C(O)C(O)C1NC(C)=O (configuration not stated),1.3% (inactive)
2,O=C(Nc1cccs1)N1CCN(C(=O)C2CCCO2)CC1 (configuration not stated),0.6% (inactive)
3,COc1cc(/C=c2\sc3nc(-c4ccc(Cl)cc4)nn3c2=O)cc(OC)c1OC,3.7% (inactive)
4,O=C(CSc1ccc(C(F)(F)F)cc1[N+](=O)[O-])NCCOc1ccccc1,57.6% (active)
5,Cc1ccc(-c2ccc(C)cc2N)c(N)c1,5.9% (inactive)
6,CCN(CC)CCNC(=O)C(=O)NCC1OCCN1S(=O)(=O)c1ccc(F)cc1 (configuration not stated),-1.4% (inactive)
7,CN(C)c1ccc(/C=C(\C#N)c2ccc([N+](=O)[O-])cc2)cc1Br,-5.5% (inactive)
8,O=c1c(O)c(Br)ccc2c(Br)c(O)c(O)c(O)c12,99.5% (active)
9,Cc1nc2c(ccc3nc(NC(=O)NCc4cccs4)sc32)s1,-4.8% (inactive)
10,O=C(c1cccc(-n2cnnn2)c1)N1CCN(c2ccc(-c3cccs3)nn2)CC1,-10.3% (inactive)
11,O=C(c1ccncc1)N1CCCC(c2nc(-c3ccc(F)cc3)n[nH]2)C1 (configuration not stated),10% (inactive)
12,O=C(NC1CCCC1)c1ccc(-n2nc(N3CCCC3)ccc2=O)cc1,4.7% (inactive)
13,CC(C)c1cccc(N2C=C(C#N)S(=O)(=O)c3c(F)cccc32)c1,-0.6% (inactive)
14,Cc1ccc(C(=O)N2CCN(c3ccc(F)c(Cl)c3)C(=O)C2C)cc1 (configuration not stated),69.1% (active)
15,Cc1cccc(NC(=O)CSc2nccn2C)c1C,-4.4% (inactive)
16,CCOC(=O)c1ccc(NS(=O)(=O)c2c[nH]c(=O)[nH]c2=O)cc1,-10.5% (inactive)
17,CC(=O)N1CCc2sc(S(=O)(=O)N3CCN(c4ccccc4F)CC3)cc2C1,-5.6% (inactive)
18,CCn1c(-c2cc(NC(=O)c3ccncc3)n[nH]2)cc2ccccc21,-0.8% (inactive)
19,O=C(Nc1ccc(-c2nc3ccccc3[nH]2)cc1)c1cccc(F)c1,-15.5% (inactive)
20,O=Cc1ccc(OCc2ccc(I)cc2)cc1,-6.6% (inactive)
21,CC(=O)N1CCc2cc(N3CC(C(=O)Nc4cccc(F)c4)CC3=O)ccc21 (configuration not stated),-3.7% (inactive)
22,O=C(NCC(O)c1ccsc1)c1cccc2ccccc12 (configuration not stated),-3.1% (inactive)
23,O=C(NCCCN1CCOCC1)c1cc2c(=O)oc3ccccc3c2s1,1.2% (inactive)
24,O=C(NCCc1ccccc1)C1CCN(CC2CCCCC2)CC1,12.9% (inactive)
25,Cc1cccc(OCCNC(=O)CSc2ccc(C(F)(F)F)cc2[N+](=O)[O-])c1,-4.3% (inactive)

row,SMILES,inhibition
1,O=C(Cn1nnc2ccccc21)NCCSCc1ccco1,9.1% (inactive)
2,c1ccc2[nH]c(CSc3nc4ccccc4[nH]3)nc2c1,86% (active) and -1.3% (inactive)
3,COc1cc(OC)c(N2C(=O)NC3CC2(C)Oc2ccccc23)cc1Cl (configuration not stated),-6.1% (inactive)
4,Cc1cc(C)cc(-c2nc(-c3ccc4c(c3)oc(=O)n4C)no2)c1,0.7% (inactive)
5,Fc1ccc(-c2nc(-c3ccc(Cl)cc3)no2)cc1,-2.6% (inactive)
6,Cc1nc(C(C)C)nc2c1CCC(=O)N2CCCN1CCOCC1,4% (inactive)
7,CCS(=O)(=O)Oc1ccccc1-c1nc2cc(Cl)ccc2o1,-3.6% (inactive)
8,O=C(C1CCCN(c2nnc3ccc(Cl)cn23)C1)N1CCN(C2CCCCC2)CC1 (configuration not stated),-2.9% (inactive)
9,NC(=O)c1cc2cc(Br)ccc2oc1=Nc1ccc(F)cc1,5.9% (inactive)
10,COC(=O)Nc1nc(CC(=O)NCc2ccco2)cs1,-1.8% (inactive)
11,CCNC(=O)c1nsc2ccc(C)cc12,-1.8% (inactive)
12,CCN1C2=C(C(=O)CCC2)C(c2cc(Br)c(O)c(OC)c2)C2=C1CCCC2=O,1.1% (inactive)
13,CCOc1ccc(-c2cc3n(n2)CCCN(C(=O)c2ccccn2)C3)cc1,-2.1% (inactive)
14,O=C(NCCc1ccccc1)N1CCC(n2c(-c3ccoc3)nc3cccnc32)C1 (configuration not stated),-2% (inactive)
15,CCN1C2=C(C(=O)CC(C)(C)C2)C(c2cc(Cl)c(O)c(OC)c2)C2=C1CC(C)(C)CC2=O,6.7% (inactive)
16,Cc1cccc(NC(=O)N2CC(c3nc(C)no3)C3(CCOCC3)C2)c1 (configuration not stated),-0.4% (inactive)
17,CCn1cc(C2=CCN(S(=O)(=O)c3cccc(C)c3)CC2)c2cccnc21,-11% (inactive)
18,O=C(Cc1ccc(F)cc1)N1CCC(Nc2cccn3ncnc23)CC1,-7.3% (inactive)
19,COc1cc(C(=O)N2CCC(c3noc(-c4cccc(F)c4)n3)CC2)cc(OC)c1OC,0.1% (inactive)
20,COc1ccc(Cl)cc1NC(=O)CN(c1ccccc1)S(=O)(=O)c1ccccc1[N+](=O)[O-],-6.5% (inactive)
21,O=C(Nc1ccc(F)c(Cl)c1)c1noc2c1CCCCC2,-2.8% (inactive)
22,CNC(=O)CSc1nc2ccccc2[nH]1,-7.9% (inactive)
23,Cc1ccc(-n2cc(C(=O)N3CCCCC3)nn2)cc1C,-2.2% (inactive)
24,CN1/C(=C/C(=O)c2ccc(I)cc2)Sc2ccccc21,-77.1% (inactive)
25,O=C(c1ccc(OCC2CCCN(C(=O)c3ccccn3)C2)cc1)N1CCCC1 (configuration not stated),3.1% (inactive)

row,SMILES,inhibition
1,Cn1c(=O)c2c(-c3ccccc3)n(-c3cccc([N+](=O)[O-])c3)cc2n(C)c1=O,0.3% (inactive)
2,CN1CCC(N2CCN(C(=O)C3CCc4sc(C(=O)N5CCCC5)cc4C3)CC2)CC1 (configuration not stated),-2.3% (inactive)
3,CCC1CCCCN1C(=O)CSc1nc2c(c(=O)n1C)SC(C)C2 (configuration not stated),-6.3% (inactive)
4,Cc1cc(C)nc(NC(=O)c2ccc([N+](=O)[O-])cc2Cl)c1,5.5% (inactive)
5,CCOc1nn(-c2nc(-c3ccccc3)cc(C(F)(F)F)n2)cc1[N+](=O)[O-],1.6% (inactive)
6,COc1cc(C(=O)Nc2c3c(nn2-c2ccc(C)cc2C)CS(=O)(=O)C3)cc(OC)c1OC,-2.5% (inactive)
7,CCN(CC)CCCNC(=O)C1CCN(S(=O)(=O)N2CCC3(CC2)OCCO3)CC1,-18.9% (inactive)
8,O=C(CCCC1=NS(=O)(=O)c2ccccc2N1)Nc1cccc(C(=O)O)c1,-7.1% (inactive)
9,CCN(CC)S(=O)(=O)c1ccc(C(=O)Nc2c3c(nn2-c2ccc(C)cc2)CSC3)cc1,3.5% (inactive)
10,CC1=C(C(=O)Nc2ccc(Cl)cc2)C(c2ccc(Cl)cc2Cl)n2ncnc2N1 (configuration not stated),6% (inactive)
11,O=C(Nc1ccc(Cl)cc1[N+](=O)[O-])c1ccc(Cl)cc1,-0.2% (inactive)
12,O=C(c1ccccc1)c1ccc(OCCNC(=O)c2ccccc2Br)cc1,-3.3% (inactive)
13,Cc1ccc(Cl)cc1NC(=O)C(=O)NCc1ccccn1,0.8% (inactive) and 0% (inactive)
14,COc1ccc(CCNC(=O)C2CC(=O)N(c3ccc(F)c(Cl)c3)C2)cc1OC (configuration not stated),4.9% (inactive)
15,CCCOc1ccc(S(=O)(=O)NCC2CCN(S(=O)(=O)C3CC3)CC2)cc1C,-5.5% (inactive)
16,CCC(=O)N1CCC(COc2ccccc2C(=O)N2CCCCC2)CC1,-0.7% (inactive)
17,COc1ccc(-c2c3c(=O)n(C)c(=O)n(C)c3cn2-c2ccc(Br)cc2)cc1,73.4% (active)
18,CCOc1cc(C2C3=C(CCCC3=O)N(CC)C3=C2C(=O)CCC3)cc(Cl)c1O,65.7% (active)
19,COc1ccc(C(O)=C2C(=O)C(=O)N(CCN3CCOCC3)C2c2ccccc2F)cc1OC (configuration not stated),-2.5% (inactive)
20,Cc1ccc(CC(=O)NC2CCN(c3cc(C)cc(C)c3)C2=O)cc1 (configuration not stated),-5.7% (inactive)
21,O=C(Nc1cccs1)N1CCN(c2ccc(-c3ccco3)nn2)CC1,64.3% (active)
22,Cc1cccc(NC(=O)CC2SC(=Nc3ccccc3)NC2=O)c1 (configuration not stated),2.1% (inactive)
